Results on 52 compounds are retold here after ChEMBL document CHEMBL4513216, “Probing the Open Global Health Chemical Diversity Library for Multistage-Active Starting Points for Next-Generation Antimalarials” (ACS Infect Dis, 2020).

Screen size: about 69,000 compounds; about 8,600 (12%) showed an effect of 50% or more. The sample holds strong results, similar compounds and a random draw of the others, so the mix is not that of the screen.

The test system of the assay is Plasmodium berghei. Nature of the assay: Screen against P. berghei liver stage (PbLuc), transformed with Luciferase, at 10uM. Type of assay: functional, HepG2. The settings on record: tested at 10 uM.
`Cc1nccn1C1CCCN(C(=O)c2ccc3c(c2)COC3)C1` (configuration not stated): the INHIBITION amounted to 57.8%. As for `O=C(c1ccc(F)cc1)N1CCC2(CCCN2CC2CC2)CC1`, the figure is 26.6%; as for `CCN1CC(C(=O)NCCn2cccc2)CCC1=O` (configuration not stated), 44.8%. As for `O=S1(=O)NCC2(CCN(c3ncccn3)CC2)COc2ccccc21`, the figure is -21.2%. As for `Cc1ccc(CN2CCC3(CC2)CC(N2CCN(C)CC2)CO3)s1` (configuration not stated), the figure is 47.4%; as for `COC(=O)c1ccc(C2SC(C)=Nc3c2c(=O)[nH]n3C2CCCC2)cc1` (configuration not stated), 76.3%. For the compound `CC(Cn1cccn1)NCC(=O)NC1CCOCC1` (configuration not stated), the INHIBITION stood at 5.2%. To `CN(Cc1cccnc1)CC1CC12CCCC2` (configuration not stated) belongs 60.9%; to `CSCC(CCO)NC(=O)Nc1cccc(Br)c1C` (configuration not stated), 36.8%; to `O=C(c1cccnc1)N1CC(S(=O)(=O)c2ccc(Cl)cc2)C1`, 29.7%. Take `CN(CCSc1ccccc1)C(=O)C(c1cccnc1)N1CCOCC1` (configuration not stated): the INHIBITION was determined as 19.4%. As for `Cc1cnn(CC2CCCCN2CCS(C)(=O)=O)c1` (configuration not stated), the figure is 17.4%; as for `CCS(=O)(=O)c1ccc(CNc2c(Cl)cccc2C#N)cc1`, 74.9%; as for `CCC(CNC(=O)NC1CCN(C)CC1)Oc1ccccc1Cl` (configuration not stated), 89.6%. As for `Cn1ccc(CN2CCC(Cc3ccccc3)CC2)cc1=O`, the figure is -0.219%; as for `O=C(CCn1c(C(F)(F)F)cc2cccnc21)N1CCCC1`, 12.3%; as for `Cc1cc(C[C@@H]2CCC[C@H]2NCc2cc(C)c(O)c(C)c2)on1`, 26.7%. `COc1cccc(CC(=O)N2CC[C@@H]3NC(=O)CC[C@@H]32)c1`: the INHIBITION stood at -0.554%.

Take `COCCN1CC[C@H](O)[C@@H]1Cc1ccccc1`: the INHIBITION was 0.79%. To `FC1(F)CCN(Cc2cccnc2)CC12CCN(c1ccccc1)C2` (configuration not stated) belongs 92.8%; to `CC(C)Nc1cccc(CNC(=O)N2CCC[C@@H]2CO)c1`, 52.2%; to `O=C(CSc1ccc2c(c1)OCCO2)NS(=O)(=O)c1cc(F)ccc1F`, 27.6%. To `Cc1ccccc1NC(=O)N1CC[C@@H]2CN(CC(C)C)S(=O)(=O)[C@@H]2CC1` belongs -13.4%; to `CCOc1ccccc1N1CCN(c2nnc(C)o2)CC1`, 7.4%. To `CCc1nnc(Nc2cc(C)nc(C3CN(C(C)=O)CCO3)c2)s1` (configuration not stated) belongs -4.25%. In the case of `CCc1ccc(C2CCCN2C(=O)NCC(=O)NCC(C)C)o1` (configuration not stated), the INHIBITION came to 60.4%. As for `O=C(Cc1c(F)cccc1Cl)NC1CCCCNC1=O` (configuration not stated), the figure is -1.85%; as for `Cn1ccc(N2CCCC(NC(=O)c3ccsc3)C2=O)n1` (configuration not stated), 72.5%; as for `Cc1ccsc1C(=O)N1CCC(O)(CN2CCc3ccccc3C2)C1` (configuration not stated), 33.7%. To `Cc1nn(C)c(N(C)C)c1CNCc1cccnc1-n1cncn1` belongs 26.1%; to `Cc1c(C2SCC(=O)Nc3c2c(O)nn3C(C)C)cnn1C` (configuration not stated), 13.1%; to `COc1ccc(CNC(=O)c2nn(C)c3c2CS(=O)(=O)CC3)cc1`, 40%. Regarding `CCc1ncc2c(n1)CN(CC(=O)Nc1nncs1)CC2`, the INHIBITION was determined as 33.8%. As for `CCc1c(C)[nH]c(C(C)(C)N)nc1=O`, the figure is 60.4%. As for `CCc1ccc(C(=O)NCC2CCCN2CC)o1` (configuration not stated), the figure is 31.2%; as for `Cc1cc(C)c2cc(CNCCCN3CCOCC3)c(=O)[nH]c2c1`, 3.91%; as for `COCCn1ccnc1CN1CCc2[nH]cnc2C1c1cnn(C)c1C` (configuration not stated), 32.2%.

In the case of `NC(=O)C1(c2cnccn2)CCCN1Cc1ccc(F)c(F)c1` (configuration not stated), the INHIBITION is 20.8%. Take `CC(=O)N1CCC(c2cnc(-c3c(C)n[nH]c3C)cn2)CC1`: the INHIBITION was found to be 49.6%. As for `CC(C)C1CN(c2cccc(C#N)n2)CCCN1CC1CC1` (configuration not stated), the figure is 33.9%.

Take `Cc1nnc(CN2CCN(C(C)c3nc(C4CC4)no3)CC2)o1` (configuration not stated): the INHIBITION was -33.7%. With `CC(C)c1ncncc1C(=O)N1CCN(Cc2cccnc2)CC1`, the INHIBITION turned out to be 31.9%. Turning to `CCN(CC)C1CCN(C(=O)c2cc3cc(C)cc(C)c3nc2C)CC1`, the INHIBITION worked out at 1.05%. Take `Fc1cnc(N2CCCC3(CCN(Cc4ccsc4)C3)C2)nc1` (configuration not stated): the INHIBITION is on record as 43.8%. As for `Cc1nc(CN2CC(CO)Oc3ccccc32)sc1C` (configuration not stated), the figure is -10.3%; as for `O=C(NCC1CC1)C1CCC2(CCN(C(=O)c3cccnc3)CC2)O1` (configuration not stated), 6.27%.

Consider `Cc1nc(Cn2c3c(ccc2=O)CC(NC(C)C)CC3)cs1` (configuration not stated), for which the INHIBITION is recorded as 13.6%. Consider `CC(=O)c1ccc(C(=O)N2CCC(c3cc(O)nc(C)n3)CC2)s1`, for which the INHIBITION amounted to 8.24%. To `O=C(CCc1nc(C2CC2)no1)c1ccccc1` belongs -12.2%; to `COc1cccc(C2CCN2C(=O)c2cc(C(C)C)on2)c1` (configuration not stated), 55.5%; to `Cc1ccc(C(=O)N2Cc3c(CN4CCCCC4)nn(C)c3C2)cc1F`, -31%. To `Nc1nc(NCCO)cc(N2CCc3c([nH]c4ccccc34)C2)n1` belongs 78.5%.
